Several values for one entry are separate records, joined by “and”; a condition that tells them apart may be missing. Equal values may be shown once. Activity calls are given as the source filed them. The calls were made as follows: active = hit-call score of the fitted dose curve at least 0.9, where 1 is the maximum; inactive = score below 0.9.

The assay can be described thus: BSK_KF3CT_SRB: Viability Assessment in the BioMAP Diversity Plus: KF3CT Assay (AID 2283069).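 Also: fitted for both signal gain and loss against DMSO baseline.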 Conditions: primary human keratinocytes with fibroblasts. Here is the method:
BSK_KF3CT is a cell-based, multiplexed-readout assay that uses keratinocytes and foreskin fibroblasts, a human skin primary cell co-culture, with measurements taken at 24 hours after chemical dosing in a 96-well plate.BSK_KF3CT_SRB is an assay component measured in the BSK_KF3CT assay. It measures 0.1% sulforhodamine related to cell death using Sulforhodamine staining technology.Data from the assay component BSK_KF3CT_SRB was analyzed into 1 assay endpoint. This assay endpoint, BSK_KF3CT_SRB, was analyzed with bidirectional fitting relative to DMSO as the negative control and baseline of activity. Using a type of viability reporter, gain or loss-of-signal activity can be used to understand changes in the signaling. Furthermore, this assay endpoint can be referred to as a primary readout, because this assay has produced multiple assay endpoints where this one serves a signaling function. To generalize the intended target to other relatable targets, this assay endpoint is annotated to the cell morphology intended target family, where the subfamily is cell conformation.
The levels of cell surface (or secreted, indicated by the prefix "s") biomarker endpoints were measured by ELISA. Overt cytotoxicity to cells in confluent adherent cultures (all systems other than the BT system) was assessed by measuring total protein levels using sulforhodamine B (SRB) staining in parallel cultures at the time of biomarker measurements, indicated as SRB endpoints. For proliferation assays for adherent cell types, individual cell types are cultured at sub-confluence and relative cell numbers quantified by SRB staining at time points optimized for each system (48 h: 3C and CASM3C systems; 72 h: BT and HDF3CGF systems; 96 h: SAg system). SRB was performed by staining cells with 0.1% SRB after fixation with 10% TCA and reading wells at 560 nm.Viability and proliferation of PBMC (T cells) was quantified by Alamar Blue reduction for the SAg and BT systems. For PBMC viability (referred to as PBMC Cytotoxicity within the assay endpoint names), cells were plated (75,000/well in a 96-well plate) and then chemical samples added for 1 h before addition of activators, SEB and TSST-1 (20 ng/mL final concentration each). Cells were incubated for 90 h. Then, Alamar Blue (20 uL/well) (Invitrogen, Cat DAL1100) was added for 6 h, and the plates were read with a fluorescence microplate reader at 546/580 nm (excitation/emission). For PBMC proliferation, cells were plated and activated as above but incubated for only 16 h prior to addition of Alamar Blue. Plates were read after 6 h.
Consider `O=C(CCl)c1ccccc1`, for which the concentration at half-maximal activity (AC50) is 30.9 µM (active).

As to `Cc1ccc(OP(=O)(Oc2ccc(C)cc2)Oc2ccc(C)cc2)cc1` (tested in a mixture with another compound), the outcome was inactive.

Consider `CNC(=O)Oc1cc(C)c(SC)c(C)c1`, for which the result was inactive.

As for `Clc1ccc(-c2ccccc2)cc1`, the outcome was inactive.

Consider `CCc1cc(C)cc(CC)c1-c1c(OC(=O)C(C)(C)C)n2n(c1=O)CCOCC2`, for which the outcome was inactive.

For `O=[N+]([O-])C=Cc1ccccc1`, the AC50 was 2.46 µM (active).

Regarding `CC(C)COP(=O)(OCC(C)C)OCC(C)C`, the outcome was inactive.

Take `Oc1ccc(C2(c3ccc(O)cc3)c3ccccc3-c3ccccc32)cc1`: the AC50 is 5.12 µM (active) and 5.08 µM (active).

As to `O=c1c2ccccc2c(=O)c2c1cc(Cl)c1[nH]c3c([nH]c12)c(Cl)cc1c(=O)c2ccccc2c(=O)c13`, the outcome was inactive.

`CC(=O)/C=C/c1ccccc1`: the outcome was inactive.

Regarding `CC(C)(C)C(=O)CCl`, the result was inactive.

Take `CCCOC(=O)c1ccccc1C(=O)OCCC`: the result was inactive.

For `O=c1[nH]c(Cl)c(Cl)cc1Cl`, the outcome was inactive.

Take `[Cd+2].[Cl-].[Cl-]`: the AC50 was 32.4 µM (active) and 32.1 µM (active).

With `COC(C)(C)CCC[C@H](C)C/C=C/C(C)=C/C(=O)OC(C)C`, the outcome was inactive.

Take `C=CCN(CC=C)C(=O)C(Cl)Cl`: the outcome was inactive.

Regarding `O=[N+]([O-])O`, the outcome was inactive.

With `O=C1C(Cl)=C(Cl)C(=O)C(Cl)=C1Cl`, the outcome was inactive.

For the compound `O=C(O)CCCc1ccc(N(CCCl)CCCl)cc1`, the result was inactive.

Regarding `C=CC(=O)OCC(CC)CCCC` (stereo not drawn), the result was inactive.

Regarding `CC1(C)[C@H](C(=O)O[C@H](C#N)c2cccc(Oc3ccccc3)c2)[C@@H]1C=C(Br)Br`, the outcome was inactive.

Consider `CCC(C)c1cc([N+](=O)[O-])cc([N+](=O)[O-])c1OC(=O)C=C(C)C` (stereo not drawn), for which the AC50 is 31.7 µM (active).

Take `COCC(=O)N(c1c(C)cccc1C)N1CCOC1=O`: the outcome was inactive.

`Oc1cc(Cl)ccc1Cl`: the result was inactive.

With `CCCCCCCCCCCC#N`, the outcome was inactive.

Turning to `N#CCCCCC#N`, the outcome was inactive.

For the compound `c1ccc(Nc2ccc3ccccc3c2)cc1`, the AC50 was 36.9 µM (active).

On to `O=P1(NCCCl)OCCCN1CCCl` (stereo not drawn), for which the result was inactive.

For the compound `O=S(=O)(c1ccccc1)c1ccccc1`, the result was inactive.

For the compound `Nc1ccc(-c2ccc(N)c(N)c2)cc1N`, the result was inactive.

Consider `CC(C)CCCCCCCOC(=O)c1ccccc1C(=O)OCCCCCCCC(C)C`, for which the outcome was inactive.

`COc1ccc(CO)cc1`: the result was inactive.

Take `O=[N+]([O-])c1ccc(Cl)cc1`: the outcome was inactive.

Regarding `CC(C)CCCCCCCOP(=O)(Oc1ccccc1)Oc1ccccc1`, the AC50 is 25.7 µM (active).

Consider `O=C1C=CC(=O)C=C1`, for which the outcome was inactive.

Consider `CCCC[N+](CCCC)(CCCC)CCCC`, for which the result was inactive.

As to `CC(C)(c1cc(Cl)c(O)c(Cl)c1)c1cc(Cl)c(O)c(Cl)c1`, the AC50 was 5.15 µM (active).

With `CC(C)(C)C(O)C(Oc1ccc(-c2ccccc2)cc1)n1cncn1` (stereo not drawn), the result was inactive.

As a reminder, the AC50 is the concentration at which the activity in the assay is half-maximal.

These data come from PubChem BioAssay (EPA / NIEHS).
